Calls of active or inactive are those of the source. The call rests on the fitted dose curve; in most records, active means well fitted curve in the direction sought with a large enough effect; inconclusive means small, poorly fitted or top-dose-only effect, or another doubt; inactive means no such curve, though single readings can be large or run the other way.
Biological target: Lysosomal acid glucosylceramidase (Homo sapiens) (UniProt P04062)
Assay: qHTS Assay for Inhibitors and Activators of N370S glucocerebrosidase as a Potential Chaperone Treatment of Gaucher Disease: Activity in Non-Mutant Spleen Using Alternate Substrate Confirmation for Probe SAR
Details: human spleen homogenate, resorufin-glucoside fluorescence, 40 min; series mostly up to 57.5 µM
Source text: NIH Chemical Genomics Center [NCGC] NIH Molecular Libraries Probe Production Centers Network [MLPCN] MLPCN Grant: MH086442-01 Assay Submitter (PI): Wei Zheng Glucocerebrosidase (GC) catalyzes the hydrolysis of beta-glucocerebroside to glucose and ceramide in lysosomes. Mutations in the glucocerebrosidase gene result in Gaucher disease, an autosomal recessive lysosomal storage disorder. Many of the mutations encountered in patients with Gaucher disease are missense alterations that may cause misfolding, decreased stability and/or mistrafficking of this lysosomal protein. […] These inhibitors include iminosugar analogs and three non-iminosugar inhibitors identified from a previous HTS of 62,000 compounds with the wild type recombinant enzyme. However, the enhancement of enzyme activity by the chaperone action of an enzyme inhibitor must be balanced against the direct inhibition of the enzyme. An enzyme activator could also function as a chaperone by binding to the enzyme and helping to correct its misfolding and mistrafficking. While activators for GC have not yet been identified, they may have better therapeutic potential than inhibitors. Therefore the discovery and development of chemical activators may provide a new strategy for the chaperone therapy. We have optimized a new assay using N370S mutant GC derived from the spleen of a Gaucher patient. […] In addition, the MLPCN compound library has expanded, which increases the chance of finding new and better probes. This confirmation assay tests for compound activity in spleen homogenate containing wildtype enzyme using an alternate resorufin-based substrate.
NCGC Assay Protocol Summary: This is a fluorogenic enzyme assay with resorufin-beta-D-glucopyranoside as the substrate and wildtype glucocerebrosidase from human spleen homogenate as the enzyme preparation. Upon the hydrolysis of this fluorogenic substrate, the resulting product, […] which can be detected by a standard fluorescence plate reader. Data were normalized to the controls for basal activity (without enzyme) and 100% activity (with enzyme). The AC50 values were determined from concentration-response data modeled with the standard Hill equation. Assay buffer: 50 mM citric acid (titrated with potassium phosphate to pH 5.0), 100 mM potassium chloride, 10 mM sodium chloride, 1 mM magnesium chloride, 0.01% Tween-20. 1536-well assay protocol: (1) Add 2 ul/well of spleen homogenate (27 ug final) (2) Add 23 nL compounds in DMSO solution. The final titration was 0.5 nM to 58 uM. (3) Add 2 ul of substrate (1 mM final) (4) Incubate at 37C for 40 min. (5) Add 2 ul stop solution (1M NaOH and 1M Glycine mixture, pH 10) (6) Detect the assay plate in a ViewLux plate reader (PerkinElmer) with Ex=365 nm and Em=440nm. Keywords: Glucocerebrosidase, beta-glucosidase, Gaucher Disease, pharmacological chaperone, chaperone therapy, high throughput screening, glucocerebrosidase inhibitor, MLSMR, MLSCN, NIH Roadmap, qHTS and NCGC

Sequence of Lysosomal acid glucosylceramidase (Homo sapiens) (P04062 whole entry, looked up): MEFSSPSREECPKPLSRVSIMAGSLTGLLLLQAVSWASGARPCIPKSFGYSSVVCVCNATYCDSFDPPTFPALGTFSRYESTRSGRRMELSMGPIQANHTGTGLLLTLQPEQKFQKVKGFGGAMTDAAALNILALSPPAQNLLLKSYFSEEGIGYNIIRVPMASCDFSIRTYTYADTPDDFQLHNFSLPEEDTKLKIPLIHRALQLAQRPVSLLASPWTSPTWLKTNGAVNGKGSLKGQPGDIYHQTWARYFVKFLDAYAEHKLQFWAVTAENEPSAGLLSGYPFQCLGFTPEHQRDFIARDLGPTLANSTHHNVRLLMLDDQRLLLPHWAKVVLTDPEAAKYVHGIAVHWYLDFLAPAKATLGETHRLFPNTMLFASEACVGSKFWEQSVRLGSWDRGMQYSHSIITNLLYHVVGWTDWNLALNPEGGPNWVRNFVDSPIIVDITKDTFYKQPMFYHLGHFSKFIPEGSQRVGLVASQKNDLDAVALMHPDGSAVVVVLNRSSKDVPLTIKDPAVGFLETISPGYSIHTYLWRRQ

outcome, inactive:
Cc1cc(C)n2ncc(C(=O)Nc3ccc(C)c(C)c3)c2n1
Cc1cc(C)n2ncc(C(=O)Nc3ccccc3)c2n1
Cc1cc(C)n2ncc(C(=O)N3CCCC3)c2n1
COc1ccc(NC(=O)c2cnn3c(C)cc(C)nc23)cc1Cl
Cc1cc(C)n2ncc(C(=O)Nc3ccc(S(C)(=O)=O)cc3)c2n1
Cc1cc(C)n2ncc(C(=O)NCc3ccco3)c2n1
Cc1cc(C)n2ncc(C(=O)Nc3ccc4c(c3)OCO4)c2n1
CC(=O)Nc1ccccc1NC(=O)c1cnn2c(C)cc(C)nc12
C#Cc1ccc(NC(=O)c2cnn3c(C)cc(C)nc23)cc1
O=C(Nc1cnn(Cc2ccc(F)cc2)c1)c1cnn2c(C(F)F)cc(-c3ccccc3)nc12
Cc1cc(C)n2ncc(C(=O)Nc3ccncc3)c2n1
Cc1cc(C)n2ncc(C(=O)Nc3ccc(Br)cc3)c2n1
COc1ccc(NC(=O)c2cnn3c(C)cc(C)nc23)cc1F
CC(=O)c1ccc(NC(=O)c2cnn3c(C)cc(C)nc23)cc1
COc1ccc(NC(=O)c2cnn3c(C)cc(C)nc23)cc1
COc1cc(NC(=O)c2cnn3c(C)cc(C)nc23)cc(OC)c1OC
CNC(=O)c1cnn2c(C)cc(C)nc12
Cc1cc(C)n2ncc(C(=O)Nc3cccc(C(F)(F)F)c3)c2n1
CC(=O)Nc1ccc(NC(=O)c2cnn3c(C)cc(C)nc23)cc1
Cc1cc(C)n2ncc(C(=O)Nc3ccc4c(c3)OCCO4)c2n1
Cc1cc(C)n2ncc(C(=O)Nc3ccc(C(F)(F)F)cc3)c2n1
Cc1cc(C)n2ncc(C(=O)NC(C)C)c2n1
Cc1cc(C)n2ncc(C(=O)Nc3cccc(C#N)c3)c2n1
Cc1cc(C)n2ncc(C(=O)Nc3ccc4c(c3)CCC4)c2n1
Cc1cccc(NC(=O)c2cnn3c(C)cc(C)nc23)c1
CC(=O)c1cccc(NC(=O)c2cnn3c(C)cc(C)nc23)c1
Cc1ccc(NC(=O)c2cnn3c(C)cc(C)nc23)c(C)c1
Cc1cc(C)n2ncc(C(=O)NC3CCCCC3)c2n1
Cc1cc(C)n2ncc(C(=O)NCc3ccccc3)c2n1
Cc1cc(C)n2ncc(C(=O)NCC(C)C)c2n1
Cc1cc(C)n2ncc(C(=O)Nc3ccc(C#N)cc3)c2n1
Cc1cc(C)n2ncc(C(=O)Nc3ccccc3C)c2n1
Cc1ccc(NC(=O)c2cnn3c(C)cc(C)nc23)cc1
Cc1cc(C)n2ncc(C(=O)Nc3ccc(C(C)(C)C)cc3)c2n1
COc1ccc(NC(=O)c2cnn3c(C)cc(C)nc23)cc1OC
Cc1cc(C)n2ncc(C(=O)NC3CCC(C(C)(C)C)CC3)c2n1 (configuration not stated)
CCc1ccc(NC(=O)c2cnn3c(C)cc(C)nc23)cc1

From PubChem BioAssay AID488853 (National Center for Advancing Translational Sciences (NCATS), 2010)
